# From PubChem BioAssay (NCATS)
# Records with an inconclusive call do not appear. A call without a number means that no potency is given here. The source made the active and inactive calls. Calls follow the shape of the dose curve; as a rule, active = well fitted inhibition curve with a large enough effect; inconclusive = small, poorly fitted or top-dose-only effect; inactive = flat fitted curve, though single readings scatter.
# Target: DNA repair nuclease/redox regulator APEX1 (Homo sapiens) (UniProt P27695)
# Assay: qHTS Validation Assay for Inhibitors of the Human Apurinic/apyrimidinic Endonuclease 1 (APE1) (AID 1705)
# Conditions: purified APE1 endonuclease activity, fluorescence, titration; series mostly up to 57.1 µM
# In short: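 Substrate: 50 nM final fluorophore/quencher THF-abasic duplex. Enzyme preincubated with compounds 15 min, RT. Progress derived from fluorescence difference, third minus first kinetic read.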
# Potency is read from the fitted curve at half-maximal effect.
# DNA repair nuclease/redox regulator APEX1 (Homo sapiens), sequence (P27695 whole entry, looked up): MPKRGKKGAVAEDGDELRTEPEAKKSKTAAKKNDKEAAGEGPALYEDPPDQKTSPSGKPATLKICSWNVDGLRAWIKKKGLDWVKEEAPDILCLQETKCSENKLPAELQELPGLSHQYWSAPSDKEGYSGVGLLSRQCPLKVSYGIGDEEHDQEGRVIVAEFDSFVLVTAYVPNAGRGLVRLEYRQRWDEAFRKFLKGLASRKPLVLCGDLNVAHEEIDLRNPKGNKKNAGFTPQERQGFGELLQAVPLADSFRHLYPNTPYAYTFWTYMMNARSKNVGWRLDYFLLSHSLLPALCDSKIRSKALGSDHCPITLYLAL
row,Compound,Potency
1,O=C1NC(O)=NC1(c1ccccc1)c1ccccc1,inactive
2,O=c1[nH]c2ccccc2n1CCCN1CCN(C(c2ccccc2)c2ccccc2)CC1,inactive
3,COc1cc(OC)c(/C=C2/C(=O)Nc3ccccc32)c(OC)c1,inactive
4,N#C/C(=C\c1c[nH]c2ccccc12)C(=O)c1ccc(O)c(O)c1,inactive
5,CC(C)(C=O)Cc1cc(C(C)(C)C)c(O)c(C(C)(C)C)c1,inactive
6,COc1ccccc1N1CCN(CCCCNS(=O)(=O)c2cccc3c(N(C)C)cccc23)CC1,inactive
7,NC[C@@H]1O[C@H](C23CC4CC(CC(C4)C2)C3)Cc2c1ccc(O)c2O,inactive
8,O=Nc1ccc2oc(=O)ccc2c1,inactive
9,Brc1c(Br)c(Br)c2n[nH]nc2c1Br,inactive
10,CN=c1nc(-c2ccccc2)n(-c2ccccc2)s1,inactive
11,CN1CCc2ccccc2Cc2[nH]c3ccccc3c2CC1,inactive
12,Cn1cc(C2=C(c3ccc(Cl)cc3Cl)C(=O)NC2=O)c2ccccc21,35.5 µM (active)
13,COC1=C(OC)C(=O)c2ccccc2C1=O,inactive
14,Cc1ccc(O)c(N=Nc2ccccc2)n1,inactive
15,COc1ccccc1CNCCCCCCNCCCCCCCCNCCCCCCNCc1ccccc1OC,inactive
16,CC(C)Cc1ccc([C@H](C)C(=O)O)cc1,inactive
17,CN(C)c1nc2c(Br)c(Br)c(Br)c(Br)c2[nH]1,inactive
